Measurements: PubChem BioAssay AID1159580 (chemical genetic matrix, 2015)
Where a name gives a salt, the structure may show the parent alone. The whole screen tested about 5,500 compounds, of which about 2,000 (36%) were called active. Another 18% or so got no clear call; they are omitted. No stated cut-off is given here; in the data, active means normalized growth mostly below about 0.91 (no sharp cut-off); inconclusive means no clear call, values can overlap the other calls; inactive means mostly above about 0.92. The list shows a part of the results. Where a SMILES comes first, the peptide text is derived from it. The star is where a group is joined. Tfa = O=C(C(F)(F)F)*

Assay: chemical genetic growth profiling, strain panel (AID 1159580);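 further: tested at 20 µM; growth read once vehicle control cultures reached saturation at 30 °C; 1 = growth at the plate median or of vehicle wells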
Conditions: S. cerevisiae deletion strains, growth OD
[1] = locus YAL021C, strain ccr4, stronger effect = lower value
[2] = locus YAL026C, strain drs2, stronger effect = lower value
[3] = locus YAL030W, strain snc1, stronger effect = lower value
[4] = locus YBL061C, strain skt5, stronger effect = lower value
[5] = locus YBR009C, strain hhf1, stronger effect = lower value
[6] = locus YBR023C, strain chs3, stronger effect = lower value
[7] = locus YBR171W, strain sec66, stronger effect = lower value
[8] = locus YBR231C, strain swc5, stronger effect = lower value
[9] = locus YBR279W, strain paf1, stronger effect = lower value
[10] = locus YCL011C, strain gbp2, stronger effect = lower value
[11] = locus YCL016C, strain dcc1, stronger effect = lower value
[12] = locus YCL069W, strain vba3, stronger effect = lower value
[13] = locus YCR088W, strain abp1, stronger effect = lower value
[14] = locus YDL005C, strain med2, stronger effect = lower value
[15] = locus YDL040C, strain nat1, stronger effect = lower value
[16] = locus YDR001C, strain nth1, stronger effect = lower value
[17] = locus YDR069C, strain doa4, stronger effect = lower value
[18] = locus YDR137W, strain rgp1, stronger effect = lower value
[19] = locus YDR159W, strain sac3, stronger effect = lower value
[20] = locus YDR297W, strain sur2, stronger effect = lower value
[21] = locus YDR334W, strain swr1, stronger effect = lower value
[22] = locus YDR335W, strain msn5, stronger effect = lower value
[23] = locus YDR392W, strain spt3, stronger effect = lower value
[24] = locus YEL003W, strain gim4, stronger effect = lower value
[25] = locus YEL037C, strain rad23, stronger effect = lower value
[26] = locus YEL061C, strain CIN8 (second series), stronger effect = lower value
[27] = locus YER015W, strain faa2, stronger effect = lower value
[28] = locus YER016W, strain bim1, stronger effect = lower value
[29] = locus YER111C, strain swi4, stronger effect = lower value
[30] = locus YER155C, strain BEM2 (second series), stronger effect = lower value
[31] = locus YFR010W, strain ubp6, stronger effect = lower value
[32] = locus YGL167C, strain pmr1, stronger effect = lower value
[33] = locus YGL173C, strain kem1, stronger effect = lower value
[34] = locus YGL227W, strain vid30, stronger effect = lower value
[35] = locus YGL240W, strain doc1, stronger effect = lower value
[36] = locus YGL253W, strain hxk2, stronger effect = lower value
[37] = locus YHR013C, strain ard1, stronger effect = lower value
[38] = locus YHR027C, strain rpn1, stronger effect = lower value
[39] = locus YHR142W, strain chs7, stronger effect = lower value
[40] = locus YJL092W, strain hpr5, stronger effect = lower value
[41] = locus YJL095W, strain BCK1 (second series), stronger effect = lower value
[42] = locus YJL115W, strain asf1, stronger effect = lower value
[43] = locus YJL129C, strain trk1, stronger effect = lower value
[44] = locus YJL154C, strain vps35, stronger effect = lower value
[45] = locus YJL164C, strain tpk1, stronger effect = lower value
[46] = locus YJL166W, strain qcr8, stronger effect = lower value
[47] = locus YKL160W, strain elf1, stronger effect = lower value
[48] = locus YKR026C, strain gcn3, stronger effect = lower value
[49] = locus YKR091W, strain srl3, stronger effect = lower value
[50] = locus YLL001W, strain dnm1, stronger effect = lower value
[51] = locus YLL026W, stronger effect = lower value
[52] = locus YLL041C, strain sdh2, stronger effect = lower value
[53] = locus YLR027C, strain aat2, stronger effect = lower value
[54] = locus YLR221C, strain rsa3, stronger effect = lower value
[55] = locus YLR258W, strain gsy2, stronger effect = lower value
[56] = locus YLR262C, strain YPT6 (second series), stronger effect = lower value
[57] = locus YLR320W, strain mms22, stronger effect = lower value
[58] = locus YLR342W, strain FKS1, stronger effect = lower value
[59] = locus YLR357W, strain rsc2, stronger effect = lower value
[60] = locus YLR370C, strain arc18, stronger effect = lower value
[61] = locus YLR384C, strain iki3, stronger effect = lower value
[62] = locus YML120C, strain ndi1, stronger effect = lower value
[63] = locus YMR058W, strain fet3, stronger effect = lower value
[64] = locus YMR125W, strain sto1, stronger effect = lower value
[65] = locus YMR129W, stronger effect = lower value
[66] = locus YMR205C, strain PFK2, stronger effect = lower value
[67] = locus YMR231W, strain pep5, stronger effect = lower value
[68] = locus YNL071W, strain lat1, stronger effect = lower value
[69] = locus YNL209W, strain ssb2, stronger effect = lower value
[70] = locus YNL248C, strain rpa49, stronger effect = lower value
[71] = locus YNL322C, strain KRE1 (second series), stronger effect = lower value
[72] = locus YNR049C, strain mso1, stronger effect = lower value
[73] = locus YOR001W, strain rrp6, stronger effect = lower value
[74] = locus YOR070C, strain gyp1, stronger effect = lower value
[75] = locus YOR080W, strain dia2, stronger effect = lower value
[76] = locus YOR083W, strain WHI5, stronger effect = lower value
[77] = locus YOR106W, strain vam3, stronger effect = lower value
[78] = locus YOR265W, strain rbl2, stronger effect = lower value
[79] = locus YOR270C, strain vph1, stronger effect = lower value
[80] = locus YOR290C, strain snf2, stronger effect = lower value
[81] = locus YPL051W, strain arl3, stronger effect = lower value
[82] = locus YPL078C, strain atp4, stronger effect = lower value
[83] = locus YPL106C, strain sse1, stronger effect = lower value
[84] = locus YPL240C, strain hsp82, stronger effect = lower value

Measured: normalized growth

O=C1C=C2C=C[C@@H]3C[C@@]2(O1)[C@H]1CCCCN31
inactive: [1] 1.02 | [2] 1.01 | [3] 0.993 | [4] 1.01 | [5] 0.938 | [6] 1.01 | [7] 0.99 | [8] 0.977 | [9] 1.01 | [10] 1.01 | [11] 1.04 | [12] 0.974 | [13] 0.985 | [14] 0.998 | [15] 0.997 | [16] 0.992 | [17] 0.996 | [18] 0.965 | [19] 0.93 | locus YDR195W, strain ref2 0.973 | [20] 0.994 | [21] 0.956 | [22] 1.01 | [23] 0.973 | [24] 0.95 | [25] 0.982 | [26] 0.976 | [27] 1.01 | [28] 1.03 | [29] 1 | [30] 0.986 | [31] 0.96 | [32] 0.978 | [33] 0.977 | [34] 0.985 | [35] 0.989 | [36] 1.01 | [37] 1.01 | [38] 0.979 | locus YHR030C, strain SLT2, stronger effect = lower value 1.06 | locus YHR079C, strain IRE1, stronger effect = lower value 1.05 | [39] 1.01 | [40] 0.993 | [41] 1 | locus YJL095W, strain BCK1, stronger effect = lower value 1 | [42] 0.993 | [43] 1.01 | [44] 0.986 | [45] 0.969 | [46] 0.961 | locus YJL187C, strain SWE1, stronger effect = lower value 0.984 | locus YJR066W, strain TOR1, stronger effect = lower value 1 | [47] 1.05 | [48] 0.976 | [49] 0.992 | [50] 0.974 | [51] 0.996 | [52] 1 | [53] 1 | locus YLR113W, strain HOG1, stronger effect = lower value 1.03 | [54] 0.966 | [55] 1.01 | [56] 0.927 | [57] 0.926 | [58] 1 | [59] 0.986 | [60] 1.01 | [61] 0.991 | [62] 0.956 | [63] 0.981 | [64] 1 | [65] 0.986 | [66] 0.997 | [67] 0.994 | [68] 0.98 | locus YNL183C, strain NPR1, stronger effect = lower value 0.973 | [69] 1 | [70] 1.04 | [71] 1 | [72] 1.01 | [73] 0.94 | [74] 0.991 | [75] 0.994 | [76] 0.982 | [77] 1.01 | locus YOR231W, strain MKK1, stronger effect = lower value 1.02 | [78] 0.989 | [79] 1 | [80] 1.05 | [81] 1.05 | [82] 1.04 | [83] 1.02 | [84] 0.994 | locus YPL256C, strain CLN2, stronger effect = lower value 1.03

CC(C)C(NC(=O)C(Cc1ccc(O)cc1)NC(=O)C(NC(=O)C(F)(F)F)C(C)C)C(=O)O (stereo not drawn) (Tfa-Val-Tyr-Val-OH; configuration not given here)
inactive: [1] 0.997 | [2] 1 | [3] 0.985 | [4] 0.984 | [5] 1.02 | [6] 0.983 | [7] 0.976 | [8] 1 | [9] 0.996 | [10] 1 | [11] 0.98 | [12] 1 | [13] 0.988 | [14] 0.998 | [15] 0.976 | [16] 0.997 | [17] 0.984 | [18] 0.968 | [19] 0.979 | locus YDR195W, strain ref2 0.995 | [20] 0.985 | [21] 1.01 | [22] 0.994 | [23] 0.935 | [24] 0.996 | [25] 0.99 | [26] 1.01 | [27] 0.999 | [28] 0.976 | [29] 0.972 | [30] 0.983 | [31] 0.997 | [32] 0.985 | [33] 0.991 | [34] 0.988 | [35] 0.998 | [36] 0.982 | [37] 0.94 | [38] 0.988 | [39] 0.995 | [40] 0.995 | [41] 0.975 | [42] 0.986 | [43] 0.995 | [44] 0.98 | [45] 0.989 | [46] 1.02 | [47] 1 | [48] 0.989 | [49] 0.983 | [50] 1 | [51] 1 | [52] 1 | [53] 0.991 | [54] 1 | [55] 0.995 | [56] 0.969 | [57] 0.993 | [58] 0.996 | [59] 0.951 | [60] 0.992 | [61] 1 | [62] 0.98 | [63] 0.982 | [64] 0.978 | [65] 0.998 | [66] 0.998 | [67] 0.997 | [68] 0.987 | [69] 1 | [70] 0.963 | [71] 0.971 | [72] 1 | [73] 1 | [74] 0.995 | [75] 0.984 | [76] 0.94 | [77] 1 | [78] 0.998 | [79] 0.963 | [80] 0.985 | [81] 0.986 | [82] 0.987 | [83] 0.954 | [84] 0.981
